PLAP act: activates human placental alkaline phosphatase | P05187 | purified PLAP enzyme, luminescent substrate read-out; stronger effect = higher value | activation fold at 20 µM | 1.2% of 96,000 active | AID 696; in the data active means activation fold above about 2
PostGolgi yeast: growth inhibition of a yeast mutant, post-Golgi transport screen; inhibition, % at 10 µM; post-Golgi transport phenotypic cell assay; 0.9% of 98,000 active; AID 739;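 further: yeast cells grown in 1536-well plates; yeast grown about 18 h at 30C before absorbance read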
hDAT+cocaine: changed human dopamine transporter uptake under cocaine IC80. LLC-PK1 hDAT cells, [14C]-dopamine uptake with cocaine IC80; actives deviate in either direction. 1.3% of 110,000 active. B-score at 10 µM. Q01959. AID 449768;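 active means Z score or B-score, a plate-position-corrected score, falls beyond the plate's 99.7% confidence bounds, in either direction; inactive means both scores lie inside the 99.7% bounds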
D1 mod: allosterically modulates the human D1 dopamine receptor | P21728 | HEK293 D1, CRE-luciferase, dopamine EC30 potentiation; actives deviate in either direction | B-score at 10 µM | 5.9% of 58,000 active;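 active means luminescence count or its row- and column-corrected plate score outside the 99.7% band of the plate's sample wells, on either side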
Cav3 T inh: blocks human Cav3.2 T-type calcium channel | B-score at 10 µM | 4% of 100,000 active | O95180 | AID 449739 | Cav3.2-expressing cells, Fluo-4 calcium fluorescence FDSS; stronger effect = lower value;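 active means single-dose well whose peak fluorescence ratio is a statistical outlier from its plate by either plate-standardised score or position-corrected B-score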
PostGolgi ctrl: growth of the yeast control strain, post-Golgi counter-screen; inhibition, % at 10 µM; 5% of 98,000 active; AID 738; efflux-deficient yeast background strain, growth absorbance A615, 16 h
D1 PAM confirm: confirmation of human D1 dopamine receptor allosteric modulators; AID 642; 88% of 2,200 active; shares compounds with D1 mod; HEK293 D1 CRE-luciferase, dopamine EC30 potentiation; stronger effect = higher value; luminescence at 10 µM;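 active means luminescence in either of two replicates above the same-plate mean plus 3 SD of the low-dose dopamine control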
D1 ag no DA: secondary test of D1 modulators: activity without dopamine; shares compounds with D1 mod; HEK293 D1 CRE-luciferase, luminescence, no dopamine; stronger effect = higher value; luminescence at 10 µM; 0.8% of 1,900 active; in the data active means luminescence above about 3900
Isoprot counter: alters isoproterenol CRE-luciferase response in HEK293 cells. shares compounds with D1 mod. HEK293 D1 CRE-luciferase, isoproterenol EC30 counter-screen. calls only at 10 µM. 63% of 2,200 active;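 active means luminescence in either replicate above plate mean of wells with a partly effective reference agonist dose plus 3 SD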;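 further: isoproterenol raises cAMP through native beta-adrenoceptor Gs so signal bypasses D1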
Numbers stand for hits; n = inactive; x = not tested or not shown; + = active, no number. A selection: hits, their analogues and other compounds. The true share with any hit is near 12%. Unless noted, no stated cut-off is given here; in the data, active means inhibition above about 30%; inactive means the rest.

SMILES	PLAP act	PostGolgi yeast	hDAT+cocaine	D1 mod	Cav3 T inh	PostGolgi ctrl	D1 PAM confirm	D1 ag no DA	Isoprot counter
CC(C)C(C)(C#N)NC(=O)CSc1nnc(-c2ccccc2)o1 (stereo not drawn)	n	n	n	x	n	n	x	x	x
CNc1oc(-c2ccccc2)nc1C#N	n	n	-7.8	7.4	n	n	11304	n	+
COc1ccc2cc3cc(C(=O)NCC4COc5ccccc5O4)oc3nc2c1 (stereo not drawn)	n	n	n	n	n	n	x	x	x
Cc1nccn1CC(O)Cn1c2ccccc2c2ccccc21 (stereo not drawn)	x	x	n	x	n	x	x	x	x
CC(C)C1N=C2c3ccccc3N=C(SCC#N)N2C1=O (stereo not drawn)	n	n	n	5.1	n	n	10160	n	n
CCOc1cc(-c2c(C)c(CC)nc(N)c2C#N)ccc1O	n	n	n	1.9	n	n	10600	n	+
CSc1nc2oc3c(c2c2nncn12)CC(C)(C)SC3	n	n	n	5.7	n	n	9128	n	n
CCCc1nc(-c2cc3ccc(C)cc3[nH]c2=O)no1	x	n	n	n	n	n	x	x	x
Nc1nc(Nc2ccc(Cl)cc2Cl)nc(C(F)(F)F)n1	n	n	n	11	x	n	13920	x	+
O=c1ccn(Cc2ccccc2)c(=O)n1Cc1ccccc1	n	n	2.8	2.9	n	n	12736	n	+
CCOc1ccc(-c2nc(C#N)c(NCc3ccc4c(c3)OCO4)o2)cc1	n	n	n	n	x	n	x	x	x
COc1ccc(OC)c(C2/C(=C(\O)c3c(C)nc4ccccn34)C(=O)C(=O)N2CCCN(C)C)c1 (stereo not drawn)	x	x	x	n	x	x	x	x	x
COc1ccc(S(=O)(=O)N2CCC(C(=O)N3CCCCC3)CC2)cc1OC	n	n	n	7.6	n	n	12168	n	+
CC(=O)Nc1nnc(SCC(=O)NCC2CCCO2)s1 (stereo not drawn)	n	x	n	n	n	x	x	x	x
Cn1cnnc1SC(C(=O)Nc1cc(Cl)cc(Cl)c1)c1ccccc1 (stereo not drawn)	n	n	n	x	n	n	x	x	x
COc1ccc(C)cc1NC(=O)CSc1nnc(-c2ccc(OC)c(OC)c2)n1N	n	n	n	22	n	n	18440	n	+
COc1ccc(-c2nnc(CSc3nc4ccccc4c(=O)n3CC(C)C)o2)cc1OC	n	n	n	5.8	n	n	6848	x	+
CCOC(=O)CCSc1nc(C)c2ccccc2n1	n	n	n	1.9	n	n	6200	n	n
Cc1c(NC(=O)CN2C(=O)c3ccccc3C2=O)c(=O)n(-c2ccccc2)n1C	n	n	n	3.7	n	n	n	n	n
CC(=O)Nc1cnc2ccccc2n1	n	n	n	n	n	n	x	x	x
CC(C)(C)OC(=O)N1CCN(C(=O)[C@H](Cc2ccc(O)cc2)n2cc(CCO)nn2)CC1	x	x	n	x	n	x	x	x	x
CCN(CC)C(=O)CSc1nnc(CNc2ccc(F)cc2)o1	n	n	n	x	n	n	x	x	x
c1cnc2c(SCc3ccc(-c4nnco4)cc3)cccc2c1	n	n	n	5.3	n	n	8332	x	+
Cc1sc2ncnc(N3CCCCC3)c2c1C	n	n	n	x	n	n	x	x	x
CNc1nc(NC)nc(-n2c(C(F)(F)F)nc3ccccc32)n1	n	n	n	8	n	n	18112	n	+
SMILES	PLAP act	PostGolgi yeast	hDAT+cocaine	D1 mod	Cav3 T inh	PostGolgi ctrl	D1 PAM confirm	D1 ag no DA	Isoprot counter
Cc1cc(C)n2nc3ccccc3c2n1	n	n	n	2.8	n	n	10324	n	+
CCOc1ccc2cc(C#N)c(SCC(=O)N3CCC(C)CC3)nc2c1	n	n	n	7.23	n	n	6372	n	+
CCN1CC=C2C(C#N)=C(N)C(C#N)(C#N)C(c3cc(Cl)ccc3Cl)C2C1 (stereo not drawn)	n	n	x	n	x	n	x	x	x
Cc1ccc(-c2csc(N(CC3CCCO3)C(=O)c3ccco3)n2)cc1 (stereo not drawn)	x	x	x	n	x	x	x	x	x
CCC(C)Nc1nc2c(c(=O)[nH]c(=O)n2C)n1CCC(C)C (stereo not drawn)	x	n	n	16.7	n	n	18228	n	+
CCn1cc(/C=N/NS(=O)(=O)c2ccc(OC)cc2)c(C)n1	n	n	n	x	n	n	x	x	x
CC(=O)Nc1nonc1-c1nc2ccccc2n1CCC(C)C	n	n	x	n	x	n	x	x	x
CCOCCCNC(=O)C1c2ccccc2C(=O)N2CCc3ccccc3C12 (stereo not drawn)	n	n	n	n	n	n	x	x	x
Cc1ccccc1NC(=S)NNc1ncc(C(F)(F)F)cc1Cl	n	n	n	x	n	n	x	x	x
C=CCNC(=O)CSc1ccc(Cl)cc1	n	n	n	n	n	n	x	x	x
CCCCN1C(=O)C(O)=C(C(C)=O)C1c1ccccc1 (stereo not drawn)	n	n	n	x	n	n	x	x	x
CCO[C@H]1OC(C(=O)N2CCN(C)CC2)=C[C@@H](C)[C@@H]1CCCO	x	x	n	x	n	x	x	x	x
COC(=O)c1cc(OC)c(OC)cc1NC(=O)C1CCC(=O)N1S(=O)(=O)c1ccc(C)cc1 (stereo not drawn)	n	n	n	9.2	n	n	16888	x	+
COc1ccc(/C=N/n2c(SC)nnc2-c2ccccc2)cc1C	n	n	n	16.1	n	42.9	23520	n	+
CCc1ccc2[nH]c(=O)c(CN(CCO)C(=O)NCc3ccccc3)cc2c1	n	x	n	n	n	x	x	x	x
CCCc1nc2sc3ccccc3c(=O)c2c(=O)n1Cc1ccco1	n	n	x	4.6	x	n	9128	n	n
c1ccc2c(c1)oc1c(NCC3CCCO3)ncnc12 (stereo not drawn)	n	n	n	x	n	n	x	x	x
CCOc1ccccc1NC(=O)CCSc1nc2n[nH]c(C)c2c(=N)n1-c1ccccc1Cl	n	n	n	3.8	n	n	11132	n	+
O=C(NC1CCCc2ccccc21)c1cncc(Br)c1 (stereo not drawn)	n	n	n	x	n	n	x	x	x
CCN(CC)CCNC(=O)c1c(C)oc2cc(Br)c(OC)cc12	n	n	n	n	n	n	x	x	x
COc1cccc(Nc2nc(N)nc(C(F)(F)F)n2)c1	n	n	n	11	n	n	14320	n	+
CCSc1nnc(NC(=O)c2cccc(OCc3c(C)noc3C)c2)s1	n	n	n	n	n	n	x	x	x
CC(=O)c1sc(NC(=O)c2ccc(Cn3cc(Br)cn3)o2)nc1C	n	n	n	x	n	n	x	x	x
COC1(OC)N=C(NC(=O)Nc2ccccc2)C2(C#N)C(c3ccccc3)C12C#N (stereo not drawn)	n	n	n	n	n	n	x	x	x

Bioassay records as filed in PubChem.
